Experimental data published in PubChem BioAssay.

tested on: Chordin-like protein 2 (CHRDL2); assay: compounds binding chordin-like 2 – biochemical, small-molecule microarray, 635 nm fluorescence, primary screen (AID 1126); settings: fluorescence 635 nm, higher = more signal;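 note: printed compound slides probed with Chrdl2 protein at 4 µg/mL for 1 h at 4 C; score merges 667 nm emission intensity with signal to noise over three replicate slides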

Going from `CN(C)CCCC[C@@H]1NC(=O)[C@H]2C[C@@H](C(=O)NCCCCCN)[C@@H](c3cccc(OCCO)c3)N2C1=O` to `C[N+](C)(C)CCCC[C@@H]1NC(=O)[C@H]2C[C@@H](C(=O)NCCCCCCNC(=O)CS)[C@@H](c3ccc(O)cc3)N2C1=O`, the composite z-score falls from 0.402 to 0.0077.

Going from `C=CC[C@]1(C(=O)NCc2ccccc2)N=C(c2ccc(OCCCO)cc2)O[C@H]1c1ccccc1CN=[N+]=[N-]` to `C=CCN1Cc2ccccc2[C@@H]2OC(c3ccc(OCCCO)cc3)=N[C@]2(CCS(=O)(=O)c2ccccc2)C1=O`, the composite z-score rises from -0.329 to 1.03.

Compared with `O=C(CS)NCCCCCNC(=O)[C@@H]1C[C@@H]2C(=O)NCC(=O)N2[C@@H]1c1ccc(O)cc1`, `CC(C)(C)OC(=O)CC[C@]1(C(=O)NCCN2CCOCC2)COC(c2ccc(OCCCO)cc2)=N1` is lower in composite z-score: 0.616 for the first, -0.634 for the second.

Going from `C=CCC(OC(C)=O)[C@@H]1[C@@H](N(Cc2ccc(-c3cccc(C(F)(F)F)c3)o2)C(=O)c2cccc3ccccc23)c2cc(OCCCO)ccc2N1C(=O)Cc1ccc2ccccc2c1` (stereo not given in full) to `C=CCC(OC(C)=O)[C@@H]1[C@@H](N(Cc2ccc(-c3cccc(C(F)(F)F)c3)o2)C(=O)Cc2ccc(OC)cc2)c2cc(OCCCO)ccc2N1C(=O)c1ccc2ccccc2c1` (stereo not given in full), the composite z-score falls from 0.421 to -0.0916.

Compared with `CC(C)CN1C(=O)[C@@]2(c3ccc([N+](=O)[O-])cc3)CC(=O)N(C3CCCCC3)[C@@H]2c2ccc(CO)cc21`, `O=C1C2C=CC(C(O)C=Cc3ccc([N+](=O)[O-])cc3)N(n3cnnc3)C2C(=O)N1Cc1ccccc1` (stereo not given) is higher in composite z-score: -1.91 for the first, 0.682 for the second.

Going from `O=C1O[C@H](c2ccccc2)[C@H](c2ccccc2)N2[C@H]1[C@@H](C(=O)NC[C@H](O)c1ccccc1)[C@]1(C(=O)Nc3ccc(C#CC4=CCCCC4)cc31)[C@H]2c1ccccc1OCCO` to `C=CCNC(=O)[C@H]1[C@@H]2C(=O)O[C@@H](c3ccccc3)[C@@H](c3ccccc3)N2[C@@H](c2ccc(OCCO)cc2)[C@]12C(=O)Nc1ccc(C#CCC(C(=O)OC)C(=O)OC)cc12`, the composite z-score rises from -0.0358 to 1.24.

Compared with `O=C1NC(=O)C2C1C=CC(C(O)c1ccc(I)cc1)N2Nc1ccc(Cl)cc1Cl` (stereo not given), `O=C1C2C=CC(C(O)c3ccc4c(c3)OCO4)N(Nc3ccc([N+](=O)[O-])cc3)C2C(=O)N1c1ccccc1` (stereo not given) is higher in composite z-score: -0.776 for the first, -0.0385 for the second.

Going from `CC(C)CCC[C@@H](C)[C@H]1CC[C@@]2(C)C3=C(CC[C@]12C)[C@@]1(C)CC[C@H](OC(=O)c2ccc(C(F)(F)F)nc2)C(C)(C)C1CC3` (stereo not given in full) to `CN1C(=O)C2C=CC(C(O)c3ccccc3)N(N3CCCCC3)C2C1=O` (stereo not given), the composite z-score falls from 0.827 to -0.409.

First: CC[C@@H]1C=C(C(=O)O)[C@H](c2cccc3ccccc23)N1S(=O)(=O)c1ccc(C)cc1
Second: COc1ccc(C(O)C2C=CC3C(=O)N(C)C(=O)C3N2N(c2ccccc2)c2ccccc2)c2ccccc12 (stereo not given)
The composite z-score of the first is lower: 0.0837 for the first, 0.776 for the second.

Compared with `CC(=O)Nc1cc(Br)ccc1C(=O)NCc1ccccc1`, `COc1cc2c(cc1O)C=[N+](Cc1cc3c(cc1Br)OCO3)CC2` is higher in composite z-score: -0.141 for the first, -0.139 for the second.

molecular target: Concanavalin-A (Canavalia ensiformis) (UniProt P02866); assay: compounds binding concanavalin A lectin – biochemical, small-molecule microarray, Alexa647 label, 635 nm, artefact control for SMM control protein annotation, primary screen (AID 1127); settings: ConA-A647 binding fluorescence, higher = more signal;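 note: z combines 667 nm emission intensity with signal-to-noise across three replicate slides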
Sequence (P02866 whole entry, looked up): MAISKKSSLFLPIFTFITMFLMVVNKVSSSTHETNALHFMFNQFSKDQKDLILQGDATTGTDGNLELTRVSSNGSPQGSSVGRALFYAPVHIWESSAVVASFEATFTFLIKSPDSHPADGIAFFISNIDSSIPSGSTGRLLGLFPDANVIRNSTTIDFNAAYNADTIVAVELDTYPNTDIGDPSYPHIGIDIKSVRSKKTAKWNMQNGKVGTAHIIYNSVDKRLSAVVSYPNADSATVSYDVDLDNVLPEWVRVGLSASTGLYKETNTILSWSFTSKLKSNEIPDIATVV

Compared with `CC(C)N1CC=CC23O[C@@H]4C=CCOC(=O)[C@@H]4[C@H]2C(=O)N(CCCCCO)[C@@H]3C1=O` (stereo not given in full), `O=C1[C@H]2C=C(Br)[C@H](C[C@@H]2OCCCCCCO)[C@@]12CO2` is lower in composite z-score: 0.823 for the first, -1.57 for the second.

First: [N-]=[N+]=Nc1ccccc1C[C@@]1(C(=O)N2CCCCC2)N=C(c2ccc(OCCCO)cc2)O[C@@H]1c1ccccc1
Second: C=CC[C@@]1(C(=O)N2CCCCC2)N=C(c2ccc(OCCCO)cc2)O[C@@H]1c1ccccc1N=[N+]=[N-]
The composite z-score of the first is higher: 1.12 for the first, 1.04 for the second.

Compared with `OCC1C=C(/C=C/c2ccccc2)CN1Cc1ccccc1Br` (stereo not given), `CC(=O)Nc1cc(Br)ccc1C(=O)NCc1ccccc1` is lower in composite z-score: 0.94 for the first, 0.811 for the second.

Compared with `CO[C@H]1O[C@H](CO)[C@@H](OC(=O)Nc2ccc(Oc3ccccc3)cc2)[C@H](OC(=O)Nc2ccc3c(c2)OCO3)[C@@H]1OC(=O)Nc1ccc2c(c1)OCO2`, `O=C1C2C=CC(C(O)c3ccc4c(c3)OCO4)N(Nc3ccc([N+](=O)[O-])cc3)C2C(=O)N1c1ccccc1` (stereo not given) is lower in composite z-score: 1.18 for the first, 0.813 for the second.

Going from `COCCOC(=O)N1C(=O)[C@@]2(c3ccccc31)[C@H](C(=O)N1CCc3cc(OC)c(OC)cc3C1)[C@H]1C(=O)O[C@H](c3ccccc3)[C@H](c3ccccc3)N1[C@@H]2c1ccc(O)cc1` to `COCCOC(=O)N1C(=O)[C@@]2(c3cc(C#CC4(O)CCCCCC4)ccc31)[C@H](C(=O)Nc1nc3ccccc3s1)[C@H]1C(=O)O[C@H](c3ccccc3)[C@H](c3ccccc3)N1[C@@H]2c1ccccc1OCCO`, the composite z-score falls from 1.17 to 1.16.

Compared with `CCCCC(=C=CC[C@@H](O)c1cccc(OCCO)c1)C[C@@H](O)c1ccccn1`, `CC(C)(C)OC(=O)CC[C@@]1(C(=O)N2CCCCC2)N=C(c2ccc(OCCCO)cc2)O[C@@H]1c1ccccc1` is higher in composite z-score: 0.664 for the first, 0.719 for the second.

Compared with `CCOC(=O)C[C@H]1[C@H](OC(=O)c2cc3ccccc3oc2=O)[C@@H](NC(=O)CC(C)C)c2cc(OCCCO)ccc2N1C(=O)c1ccccc1`, `C=CCC(OC(C)=O)[C@@H]1[C@@H](N(Cc2ccc(-c3ccccc3)cc2)C(=O)Cc2ccc(F)cc2)c2cc(OCCCO)ccc2N1C(=O)c1ccc2ccccc2c1` (stereo not given in full) is lower in composite z-score: 0.298 for the first, -1.04 for the second.

First: Cc1ccc(S(=O)(=O)N2C[C@@H](C(=O)O)[C@H](Sc3ccccc3)C[C@H]2c2ccccc2)cc1
Second: CC[C@@H]1C=C(C(=O)O)[C@H](c2cccc3ccccc23)N1S(=O)(=O)c1ccc(C)cc1
The composite z-score of the first is higher: 1.13 for the first, 0.774 for the second.

Going from `COc1ccc(C(=O)Nc2cccc(CN3C(=O)[C@]4(O[C@H](CCn5cc(CCO)nn5)[C@@H]([Si](C)(C)c5ccc(OC)cc5)[C@@H]4C)c4ccccc43)c2)cc1` to `C=CCC(OC(C)=O)[C@@H]1[C@@H](N(Cc2ccc(-c3cccc(C(F)(F)F)c3)o2)C(=O)Cc2ccc(OC)cc2)c2cc(OCCCO)ccc2N1C(=O)c1ccc2ccccc2c1` (stereo not given in full), the composite z-score falls from 0.692 to -0.471.

First: C=C[C@H](C)[C@@H](OC(=O)Nc1ccc(SC)cc1)c1ccc(O)c2ccccc12
Second: COc1ccc(C(O)C2C=CC3C(=O)N(C)C(=O)C3N2N(c2ccccc2)c2ccccc2)c2ccccc12 (stereo not given)
The composite z-score of the first is higher: 1.02 for the first, 0.369 for the second.

Going from `CN(C)CCCC[C@@H]1NC(=O)[C@H]2C[C@@H](C(=O)NCCCCCN)[C@@H](c3cccc(OCCO)c3)N2C1=O` to `C[N+](C)(C)CCCC[C@@H]1NC(=O)[C@H]2C[C@@H](C(=O)NCCCCCCNC(=O)CS)[C@@H](c3ccc(O)cc3)N2C1=O`, the composite z-score falls from 1.12 to -2.35.

Compared with `C=CC[C@]1(C(=O)NCc2ccccc2)N=C(c2ccc(OCCCO)cc2)O[C@H]1c1ccccc1CN=[N+]=[N-]`, `C=CCN1Cc2ccccc2[C@@H]2OC(c3ccc(OCCCO)cc3)=N[C@]2(CCS(=O)(=O)c2ccccc2)C1=O` is higher in composite z-score: 0.79 for the first, 1.21 for the second.

Compared with `O=C(CS)NCCCCCNC(=O)[C@@H]1C[C@@H]2C(=O)NCC(=O)N2[C@@H]1c1ccc(O)cc1`, `CC(C)(C)OC(=O)CC[C@]1(C(=O)NCCN2CCOCC2)COC(c2ccc(OCCCO)cc2)=N1` is higher in composite z-score: 0.53 for the first, 0.919 for the second.

Going from `C=CCC(OC(C)=O)[C@@H]1[C@@H](N(Cc2ccc(-c3cccc(C(F)(F)F)c3)o2)C(=O)c2cccc3ccccc23)c2cc(OCCCO)ccc2N1C(=O)Cc1ccc2ccccc2c1` (stereo not given in full) to `C=CCNC(=O)[C@H]1[C@@H]2C(=O)O[C@@H](c3ccccc3)[C@@H](c3ccccc3)N2[C@@H](c2ccc(OCCO)cc2)[C@]12C(=O)Nc1ccc(C#CCC(C(=O)OC)C(=O)OC)cc12`, the composite z-score rises from -0.146 to 1.12.

First: CC(C)CN1C(=O)[C@@]2(c3ccc([N+](=O)[O-])cc3)CC(=O)N(C3CCCCC3)[C@@H]2c2ccc(CO)cc21
Second: O=C1C2C=CC(C(O)C=Cc3ccc([N+](=O)[O-])cc3)N(n3cnnc3)C2C(=O)N1Cc1ccccc1 (stereo not given)
The composite z-score of the first is lower: -0.895 for the first, 0.876 for the second.

First: O=C1O[C@H](c2ccccc2)[C@H](c2ccccc2)N2[C@H]1[C@@H](C(=O)NC[C@H](O)c1ccccc1)[C@]1(C(=O)Nc3ccc(C#CC4=CCCCC4)cc31)[C@H]2c1ccccc1OCCO
Second: CN1C(=O)C2C=CC(C(O)c3ccccc3)N(N3CCCCC3)C2C1=O (stereo not given)
The composite z-score of the first is higher: 0.978 for the first, 0.872 for the second.

Compared with `O=C1NC(=O)C2C1C=CC(C(O)c1ccc(I)cc1)N2Nc1ccc(Cl)cc1Cl` (stereo not given), `COc1cc2c(cc1O)C=[N+](Cc1cc3c(cc1Br)OCO3)CC2` is lower in composite z-score: 1.09 for the first, -1.27 for the second.

`CC(C)CCC[C@@H](C)[C@H]1CC[C@@]2(C)C3=C(CC[C@]12C)[C@@]1(C)CC[C@H](OC(=O)c2ccc(C(F)(F)F)nc2)C(C)(C)C1CC3` (stereo not given in full) was tested, and the composite z-score was 0.311.
